Experimental data as given in PubChem BioAssay.
Activity calls are given as the source filed them.

Legend:
[1] = binders of probe aFSTL3 on microarray, primary screen, stem cell growth factor project, biochemical, small-molecule microarray, fluorescence 635/667 (AID 1064); conditions: higher = more signal;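 also: measures binding of the biotinylated anti-FSTL3 antibody to printed compounds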
[2] = binders from COS7 lysate, DM2A8 probe, primary screen, torsin A project, cell lysate, small-molecule microarray, fluorescence 635/667 (AID 1065); conditions: higher = more signal, COS7 lysate expressing mutant human TOR1A
[3] = binders of probe aFGF2 on microarray, primary screen, stem cell growth factor project, biochemical, small-molecule microarray, fluorescence 635/667 (AID 1067); conditions: higher = more signal;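 also: measures binding of biotinylated aFGF2 protein to printed compounds on slides; z-score merges feature fluorescence and signal-to-noise across triplicate slides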
[4] = binders of probe aFGF10 on microarray, primary screen, stem cell growth factor project, biochemical, small-molecule microarray, fluorescence 635/667 (AID 1071); conditions: higher = more signal;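 also: score merges 667 nm spot intensity and signal to noise from triplicate slides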
[5] = target: Neurogenic locus notch homolog protein 2 (Homo sapiens) (UniProt Q04721); experiment: Notch2 binders on small-molecule microarrays, primary screen, biochemical, small-molecule microarray, 635 nm fluorescence, stem cell growth factors (AID 1073); conditions: Notch2 binding, higher = more signal
Chain of Neurogenic locus notch homolog protein 2 (Homo sapiens) (Q04721 whole entry, looked up, canonical isoform): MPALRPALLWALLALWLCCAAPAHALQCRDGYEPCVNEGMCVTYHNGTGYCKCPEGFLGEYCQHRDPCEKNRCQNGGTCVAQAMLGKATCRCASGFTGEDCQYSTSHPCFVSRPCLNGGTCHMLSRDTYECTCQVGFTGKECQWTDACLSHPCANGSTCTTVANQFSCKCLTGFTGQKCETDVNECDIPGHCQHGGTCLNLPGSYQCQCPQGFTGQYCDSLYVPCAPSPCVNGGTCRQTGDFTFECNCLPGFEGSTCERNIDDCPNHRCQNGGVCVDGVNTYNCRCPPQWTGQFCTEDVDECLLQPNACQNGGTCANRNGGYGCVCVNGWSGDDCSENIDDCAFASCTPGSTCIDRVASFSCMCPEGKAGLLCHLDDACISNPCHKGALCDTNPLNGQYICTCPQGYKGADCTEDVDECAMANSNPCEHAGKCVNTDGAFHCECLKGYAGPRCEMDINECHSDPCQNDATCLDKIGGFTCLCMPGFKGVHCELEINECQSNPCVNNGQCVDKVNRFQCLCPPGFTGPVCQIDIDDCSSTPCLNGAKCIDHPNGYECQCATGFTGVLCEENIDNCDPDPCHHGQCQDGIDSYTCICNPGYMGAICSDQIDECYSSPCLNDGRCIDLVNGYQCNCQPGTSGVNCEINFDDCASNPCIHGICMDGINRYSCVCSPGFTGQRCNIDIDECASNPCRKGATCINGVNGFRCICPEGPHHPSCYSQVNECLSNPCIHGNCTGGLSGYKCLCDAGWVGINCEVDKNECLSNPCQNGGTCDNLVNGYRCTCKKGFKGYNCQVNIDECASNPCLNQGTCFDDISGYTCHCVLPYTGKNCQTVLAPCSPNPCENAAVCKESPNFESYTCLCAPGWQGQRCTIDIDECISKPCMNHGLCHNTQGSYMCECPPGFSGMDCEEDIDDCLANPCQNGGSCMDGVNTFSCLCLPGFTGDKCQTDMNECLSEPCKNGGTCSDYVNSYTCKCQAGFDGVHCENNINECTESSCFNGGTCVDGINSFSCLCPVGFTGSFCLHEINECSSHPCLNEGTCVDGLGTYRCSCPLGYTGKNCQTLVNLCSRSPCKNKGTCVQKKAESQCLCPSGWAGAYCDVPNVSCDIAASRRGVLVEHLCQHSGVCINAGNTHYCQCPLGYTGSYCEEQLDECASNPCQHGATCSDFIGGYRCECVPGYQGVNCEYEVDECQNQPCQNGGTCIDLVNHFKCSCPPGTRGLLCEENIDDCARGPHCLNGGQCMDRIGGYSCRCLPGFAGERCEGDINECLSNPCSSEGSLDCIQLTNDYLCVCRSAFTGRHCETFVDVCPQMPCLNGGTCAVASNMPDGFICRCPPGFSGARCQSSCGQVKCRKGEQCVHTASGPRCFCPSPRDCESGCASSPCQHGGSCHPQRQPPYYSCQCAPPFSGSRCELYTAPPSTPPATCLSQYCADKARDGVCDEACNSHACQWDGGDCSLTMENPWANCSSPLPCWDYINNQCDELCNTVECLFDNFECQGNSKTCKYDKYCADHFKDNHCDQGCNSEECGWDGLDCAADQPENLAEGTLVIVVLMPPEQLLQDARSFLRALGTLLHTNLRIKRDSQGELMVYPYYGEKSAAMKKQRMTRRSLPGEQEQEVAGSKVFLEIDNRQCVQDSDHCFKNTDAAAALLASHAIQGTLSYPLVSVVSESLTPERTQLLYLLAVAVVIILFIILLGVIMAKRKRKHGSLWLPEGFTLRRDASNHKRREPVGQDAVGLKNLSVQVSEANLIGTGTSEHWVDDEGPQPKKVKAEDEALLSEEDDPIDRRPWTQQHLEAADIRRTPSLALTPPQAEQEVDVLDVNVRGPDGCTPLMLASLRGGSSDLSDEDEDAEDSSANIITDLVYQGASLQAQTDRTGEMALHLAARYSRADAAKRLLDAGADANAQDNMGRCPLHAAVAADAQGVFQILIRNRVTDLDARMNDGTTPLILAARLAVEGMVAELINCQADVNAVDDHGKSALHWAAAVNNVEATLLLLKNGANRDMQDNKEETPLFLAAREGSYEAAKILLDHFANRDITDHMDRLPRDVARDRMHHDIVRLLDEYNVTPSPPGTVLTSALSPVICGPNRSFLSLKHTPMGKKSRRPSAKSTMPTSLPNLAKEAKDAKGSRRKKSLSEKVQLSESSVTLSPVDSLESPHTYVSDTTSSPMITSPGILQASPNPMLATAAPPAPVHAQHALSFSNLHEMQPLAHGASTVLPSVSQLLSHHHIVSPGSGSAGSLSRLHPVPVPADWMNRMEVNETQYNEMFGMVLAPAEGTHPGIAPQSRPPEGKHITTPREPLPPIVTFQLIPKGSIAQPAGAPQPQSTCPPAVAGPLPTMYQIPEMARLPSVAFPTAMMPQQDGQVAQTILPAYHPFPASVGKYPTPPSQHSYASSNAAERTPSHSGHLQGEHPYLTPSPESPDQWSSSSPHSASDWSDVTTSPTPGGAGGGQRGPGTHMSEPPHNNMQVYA

[6] = target: Pro-neuregulin-1, membrane-bound isoform (Homo sapiens) (UniProt Q02297); experiment: NRG1 binders on small-molecule microarrays, primary screen, psychiatric disease protein project, biochemical, small-molecule microarray, fluorescence 635/667 (AID 1075); conditions: NRG1 binding, 635 nm fluorescence, higher = more signal;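 also: score combines 667 nm spot fluorescence with signal to noise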
Chain of Pro-neuregulin-1, membrane-bound isoform (Homo sapiens) (Q02297 whole entry, looked up, the tested form may be a part, canonical isoform): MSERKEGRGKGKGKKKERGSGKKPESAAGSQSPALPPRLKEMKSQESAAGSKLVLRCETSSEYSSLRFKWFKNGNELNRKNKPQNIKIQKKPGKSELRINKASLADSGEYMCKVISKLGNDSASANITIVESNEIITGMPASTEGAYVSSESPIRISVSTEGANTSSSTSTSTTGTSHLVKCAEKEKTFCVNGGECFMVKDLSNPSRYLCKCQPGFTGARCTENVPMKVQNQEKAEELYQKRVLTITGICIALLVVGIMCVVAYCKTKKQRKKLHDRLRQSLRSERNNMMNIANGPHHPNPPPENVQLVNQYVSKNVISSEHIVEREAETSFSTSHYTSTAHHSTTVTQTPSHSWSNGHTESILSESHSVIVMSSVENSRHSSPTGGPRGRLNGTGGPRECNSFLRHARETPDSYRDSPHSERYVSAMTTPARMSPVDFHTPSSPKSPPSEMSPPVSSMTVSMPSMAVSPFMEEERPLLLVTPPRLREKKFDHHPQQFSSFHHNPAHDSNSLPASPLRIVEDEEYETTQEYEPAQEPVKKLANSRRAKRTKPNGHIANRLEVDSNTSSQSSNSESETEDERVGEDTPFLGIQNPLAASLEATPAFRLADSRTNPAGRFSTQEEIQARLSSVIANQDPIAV

[7] = system: Neuregulin-1 EGF-like domain; experiment: binders of neuregulin-1 EGF-like domain, primary screen, biochemical, small-molecule microarray, 635 nm fluorescence (AID 1081); conditions: small-molecule microarray binding, higher = more signal;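 also: binding of the protein to compounds printed on small-molecule microarray slides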
[8] = FRG1 promoter luciferase signal modulators, primary screen, FRG1 inhibition for FSHD, cell-based, C2C12 myotubes, firefly/Renilla luciferase, luminescence (AID 1084); conditions: higher = more signal, called active from +8 up or from −8 down
[9] = binders of probe aFST on microarray, primary screen, stem cell growth factor project, biochemical, small-molecule microarray, fluorescence 635/667 (AID 1086); conditions: higher = more signal;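 also: score merges 667 nm fluorescence with signal-to-noise of each printed compound spot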
[10] = binders of probe aHhip on microarray, primary screen, stem cell growth factor project, biochemical, small-molecule microarray, fluorescence 635/667 (AID 1087); conditions: higher = more signal;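 also: score merges spot fluorescence at 667nm with spot signal to noise ratio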
[11] = system: PRMT1 (protein arginine N-methyltransferase 1); experiment: PRMT1 binders on small-molecule microarrays, primary screen, biochemical, small-molecule microarray, 635 nm fluorescence (AID 1088); conditions: small-molecule microarray binding, higher = more signal;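 also: binding of Prmt1 protein to compounds spotted on small-molecule microarray slides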
[12] = yeast growth modulation, basal conditions, primary screen, YJM789 clinical isolate, OD600, 24 h (AID 1089);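 also: growth of clinical yeast isolate S. cerevisiae YJM 789 seeded 1000 cells per well; test concentration not given here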; conditions: S. cerevisiae YJM789 growth, higher = more signal, called active from +8 up or from −8 down
[13] = fission yeast growth modulation, primary screen, strain 972, OD600, 24 h, no modulator (AID 1090);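 also: basal condition with compound alone and no growth modifier present; test concentration not given here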; conditions: S. pombe 972 growth, higher = more signal, called active from +8 up or from −8 down
[14] = S. cerevisiae growth modulation with rapamycin, primary screen, strain BY4716, OD600, 96 h (AID 1091); conditions: higher = more signal, called active from +8 up or from −8 down; also: test concentration not given here
[15] = target: Torsin-1A-interacting protein 2 (Homo sapiens) (UniProt Q8NFQ8); experiment: LULL1 binders on small-molecule microarray, primary screen, cell lysate, human LULL1 lysate, 635/667 nm fluorescence (AID 1092); conditions: hLULL1 lysate binding, 635 nm fluorescence, higher = more signal;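 also: probe is lysate of COS7 cells overexpressing human LULL1; score merges per-feature 667 nm fluorescence with signal-to-noise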
Chain of Torsin-1A-interacting protein 2 (Homo sapiens) (Q8NFQ8 whole entry, looked up): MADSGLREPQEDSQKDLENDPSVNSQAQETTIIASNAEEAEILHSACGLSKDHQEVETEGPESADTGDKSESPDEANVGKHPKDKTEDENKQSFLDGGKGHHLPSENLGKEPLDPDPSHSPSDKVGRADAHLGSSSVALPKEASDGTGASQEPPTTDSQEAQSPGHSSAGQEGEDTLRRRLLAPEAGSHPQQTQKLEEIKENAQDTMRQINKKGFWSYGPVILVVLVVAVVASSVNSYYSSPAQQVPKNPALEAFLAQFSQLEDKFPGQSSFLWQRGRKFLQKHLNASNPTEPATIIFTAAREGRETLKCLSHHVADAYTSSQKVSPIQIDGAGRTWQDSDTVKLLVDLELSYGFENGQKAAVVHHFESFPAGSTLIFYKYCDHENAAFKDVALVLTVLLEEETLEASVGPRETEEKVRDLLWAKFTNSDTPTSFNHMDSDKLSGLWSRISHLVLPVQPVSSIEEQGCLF

[16] = E. coli growth modulation, two-sided OD650, primary screen, E. coli filamentation project, strain DRC41, 24 h (AID 1093); conditions: OD650, 24 h, higher = more signal, called active from +8 up or from −8 down;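 also: MC1000 strain lacking acrAB efflux and sulA so SOS filamentation is blocked; test concentration not given here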
[17] = small-molecule microarray binders of probe aLefty2, primary screen, biochemical, biotinylated probe, 635/667 nm fluorescence (AID 1094); conditions: higher = more signal;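 also: score merges spot fluorescence near 667 nm with spot signal-to-noise ratio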
[18] = system: Noggin (protein binding on small-molecule microarray); experiment: Noggin binders on small-molecule microarray, primary screen, biochemical, 635/667 nm fluorescence (AID 1095); conditions: 635 nm fluorescence, higher = more signal;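 also: score merges 667 nm feature fluorescence with signal to noise over triplicate slides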
[19] = target: Neurogenic locus notch homolog protein 3 (Homo sapiens) (UniProt Q9UM47); experiment: NOTCH3 binders on small-molecule microarray, primary screen, biochemical, 635/667 nm fluorescence (AID 1096); conditions: NOTCH3 binding, 635 nm fluorescence, higher = more signal
[20] = small-molecule microarray binders of probe aEGFR, primary screen, biochemical, biotinylated probe, 635/667 nm fluorescence (AID 1097); conditions: higher = more signal;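 also: probe is a biotinylated anti-EGFR antibody binding compounds printed on slides; score combines fluorescence near 667 nm and signal to noise of each spot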

Structure (SMILES) | composite z-score [1] | composite z-score [2] | composite z-score [3] | composite z-score [4] | composite z-score [5] | composite z-score [6] | composite z-score [7] | z-score [8] | composite z-score [9] | composite z-score [10] | composite z-score [11] | z-score [12] | z-score [13] | z-score [14] | composite z-score [15] | z-score [16] | composite z-score [17] | composite z-score [18] | composite z-score [19] | composite z-score [20]
CC(C)N1C(=O)[C@@]2(c3ccc([N+](=O)[O-])cc3)CC(=O)N(C3CCCCC3)[C@@H]2c2ccc(CO)cc21 | -0.437 | 0.0633 | -0.151 | -0.0689 | -0.465 | -0.299 | 0.209 | 1.25 (inactive) | -0.293 | -0.118 | 1.27 | -1.78 (inactive) | 0.353 (inactive) | -2.19 (inactive) | 0.198 | -1.43 (inactive) | -0.103 | 0.622 | -0.509 | -0.0565
COc1ccc([Si](C)(C)[C@@H]2[C@@H](CCn3cc([C@H](O)c4ccccc4)nn3)O[C@]3(C(=O)N(Cc4ccc(N5CCOC5=O)cc4)c4ccccc43)[C@H]2C)cc1 | -0.28 | 0.882 | -0.0658 | 0.512 | 0.62 | 0.61 | 0.825 | 0.216 (inactive) | 0.137 | 0.0854 | 1.55 | -0.113 (inactive) | 0.984 (inactive) | 2.04 (inactive) | 0.995 | 1.87 (inactive) | 0.047 | 1.01 | 1.12 | 0.0711
COc1c(C)cc(-c2cc3c(c(-c4ccccc4)n2)[Si](C(C)C)(C(C)C)OC3)cc1C | -0.0563 | -0.0385 | -0.241 | -0.304 | -0.181 | -0.112 | -1.15 | -0.577 (inactive) | -0.205 | -0.0672 | -0.267 | 0.105 (inactive) | -0.747 (inactive) | -0.275 (inactive) | -0.495 | 0.346 (inactive) | 0.0008 | -0.24 | -0.263 | -0.0262
